# Results: PubChem BioAssay (NCATS)
# Records with an inconclusive call do not appear. Where a call stands in place of a potency, no number is given. The source made the active and inactive calls. Calls come from the whole dose curve; as a rule, active = well fitted curve in the direction sought with a large enough effect; inconclusive = small, poorly fitted or top-dose-only effect, or another doubt; inactive = no such curve, though single readings can be large; an effect the other way counts as inactive or inconclusive.
# What was measured:
# [1] = target: DNA dC->dU-editing enzyme APOBEC-3G (Homo sapiens) (UniProt Q9HC16); assay: qHTS for inhibitors of Vif-A3G interactions: Validation (AID 588379)
# Summary of the method: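 Yellow fluorescence (Ex 488, Em 500-530) of Vif-coexpressing HeLa A3G-eYFP cells, scanned by Acumen cytometer, reports blocked A3G degradation. Cells plated at 700/well overnight at 37 deg C before compound addition, then a further overnight compound incubation at 37 deg C.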
# [2] = target: ATP-dependent 6-phosphofructokinase (Trypanosoma brucei brucei) (UniProt O15648); assay: qHTS Assay to Find Inhibitors of T. brucei phosphofructokinase: hit validation (AID 492961);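 note: luminescence reports ADP formed as PFK phosphorylates fructose-6-phosphate with ATP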
# Summary of the method: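 Inhibition of parasite PFK is measured as reduced ADP formation, quantified via luciferase after ATP depletion. Assay used 0.1 mM ATP, 0.5 mM F6P, 1.25 nM enzyme, 45 min incubation.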
# 7G8 = assay: qHTS profiling for inhibitors of Plasmodium falciparum proliferation (AID 504749); note: nearly all actives have a fitted effect of over 60% in size; note: potency is the fitted concentration of half-maximal effect; conditions: P. falciparum in erythrocytes, SYBR Green DNA, 72 h; series mostly up to 12.8 µM
# Summary of the method: (§1)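 SYBR Green fluorescence (ex 485 nm, em 535 nm) reports parasite DNA after 72 h compound exposure of infected red cells at 0.3% parasitemia, 2.5% hematocrit; signal normalized to 0.29 uM artemisinin and vehicle wells.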
# ATS189 = assay: as above; conditions: P. falciparum in erythrocytes, SYBR Green DNA, 72 h; series mostly up to 12.8 µM
# Summary of the method: as §1
# ATS95 = assay: as above; conditions: P. falciparum in erythrocytes, SYBR Green DNA, 72 h; series mostly up to 12.8 µM
# Summary of the method: as §1
# CP286 = assay: as above; conditions: P. falciparum in erythrocytes, SYBR Green DNA, 72 h; series mostly up to 12.8 µM
# Summary of the method: as §1
# [3] = S16 Schwann cell PMP22 intronic element firefly luciferase assay (AID 624032); note: nearly all actives have a fitted effect of over 30% in size
# Summary of the method: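 Rat S16 Schwann cells stably carrying firefly luciferase driven by a PMP22 intronic element, in 10% FBS, treated 24 h at 37 C. ONE-Glo luminescence normalized to PTC124 control and DMSO (0%); curves classed by r2, magnitude and activity.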
# CP203 = assay: qHTS profiling for inhibitors of Plasmodium falciparum proliferation (AID 504749); note: nearly all actives have a fitted effect of over 60% in size; note: potency is the fitted concentration of half-maximal effect; conditions: P. falciparum in erythrocytes, SYBR Green DNA, 72 h; series mostly up to 12.8 µM
# Summary of the method: as §1
# CP215 = assay: as above; conditions: P. falciparum in erythrocytes, SYBR Green DNA, 72 h; series mostly up to 12.8 µM
# Summary of the method: as §1
# CP335 = assay: as above; conditions: P. falciparum in erythrocytes, SYBR Green DNA, 72 h; series mostly up to 12.8 µM
# Summary of the method: as §1
# DIV14 = assay: as above; conditions: P. falciparum in erythrocytes, SYBR Green DNA, 72 h; series mostly up to 12.8 µM
# Summary of the method: as §1
# DIV17 = assay: as above; conditions: P. falciparum in erythrocytes, SYBR Green DNA, 72 h; series mostly up to 12.8 µM
# Summary of the method: as §1
# GB4 = assay: as above; conditions: P. falciparum in erythrocytes, SYBR Green DNA, 72 h; series mostly up to 12.8 µM
# Summary of the method: as §1
# W2 = assay: as above; conditions: P. falciparum in erythrocytes, SYBR Green DNA, 72 h; series mostly up to 12.8 µM
# Summary of the method: as §1
# Chain of DNA dC->dU-editing enzyme APOBEC-3G (Homo sapiens) (Q9HC16 whole entry, looked up): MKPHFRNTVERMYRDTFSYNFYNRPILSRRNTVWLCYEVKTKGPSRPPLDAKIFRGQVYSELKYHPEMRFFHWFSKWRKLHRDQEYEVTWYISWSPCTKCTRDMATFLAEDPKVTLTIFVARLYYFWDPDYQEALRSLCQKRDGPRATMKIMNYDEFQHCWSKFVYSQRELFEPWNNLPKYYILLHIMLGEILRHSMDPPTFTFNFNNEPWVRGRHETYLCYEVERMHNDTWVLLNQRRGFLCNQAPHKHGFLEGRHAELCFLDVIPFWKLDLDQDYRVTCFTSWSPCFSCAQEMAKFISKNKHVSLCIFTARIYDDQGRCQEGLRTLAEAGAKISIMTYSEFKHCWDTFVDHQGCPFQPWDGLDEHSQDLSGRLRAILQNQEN
# Chain of ATP-dependent 6-phosphofructokinase (Trypanosoma brucei brucei) (O15648 whole entry, looked up): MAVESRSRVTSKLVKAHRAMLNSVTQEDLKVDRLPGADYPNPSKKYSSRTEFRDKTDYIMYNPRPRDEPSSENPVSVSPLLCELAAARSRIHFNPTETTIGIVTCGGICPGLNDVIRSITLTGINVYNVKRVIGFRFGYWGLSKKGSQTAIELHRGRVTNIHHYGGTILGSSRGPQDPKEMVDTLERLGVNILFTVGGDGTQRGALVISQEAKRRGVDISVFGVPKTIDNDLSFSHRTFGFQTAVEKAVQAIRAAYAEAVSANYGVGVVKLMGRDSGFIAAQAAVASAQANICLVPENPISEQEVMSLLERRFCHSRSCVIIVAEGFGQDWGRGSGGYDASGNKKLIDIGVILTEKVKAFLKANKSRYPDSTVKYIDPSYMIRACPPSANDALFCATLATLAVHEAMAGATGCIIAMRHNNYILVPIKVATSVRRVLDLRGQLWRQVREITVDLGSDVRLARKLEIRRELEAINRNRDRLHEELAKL
structure (smiles),measurement,setting,value
O=c1ccn([C@H]2C[C@H](O)[C@@H](CO)O2)c(=O)[nH]1,outcome,[1],inactive
C[C@H](CCC(=O)O)[C@H]1CC[C@H]2[C@H]3C(C[C@H](O)[C@]12C)[C@@]1(C)CC[C@@H](O)C[C@H]1C[C@H]3O (stereo partly specified),outcome,[1],inactive
CO[C@]12C(COC(N)=O)C3=C(C(=O)C(C)=C(N)C3=O)N1CC1NC12 (stereo partly specified),outcome,[2],inactive
same,Potency,7G8,708 nM (active)
same,Potency,ATS189,1260 nM (active)
same,Potency,ATS95,1000 nM (active)
same,Potency,CP286,501 nM (active)
N[C@H](CO)Cc1cnc[nH]1,outcome,[1],inactive
C[C@@]12C=CC(=O)C=C1CCC1C3CC(O)[C@@](O)(C(=O)CO)[C@]3(C)CC(O)[C@]12F (stereo partly specified),outcome,[2],inactive
same,Potency,[3],inactive
same,Potency,7G8,inactive
same,Potency,ATS189,inactive
same,Potency,ATS95,inactive
same,Potency,CP203,inactive
same,Potency,CP215,inactive
same,Potency,CP286,inactive
same,Potency,CP335,inactive
same,Potency,DIV14,inactive
same,Potency,DIV17,inactive
same,Potency,GB4,inactive
same,Potency,W2,inactive
COC(=O)CCCC[C@@H]1SC[C@@H]2NC(=O)N[C@@H]21,outcome,[1],inactive
CC[C@H](CC[C@@H](C)C1CC[C@H]2[C@@H]3CC=C4C[C@@H](O)CC[C@]4(C)[C@H]3CC[C@]12C)C(C)C (stereo partly specified),outcome,[1],inactive
NC(CCC(=O)N[C@@H](CS)C(=O)NCC(=O)O)C(=O)O (stereo partly specified),outcome,[2],inactive
same,Potency,7G8,708 nM (active)
same,Potency,ATS189,8910 nM (active)
same,Potency,CP335,6010 nM (active)
same,Potency,DIV14,3010 nM (active)
same,Potency,DIV17,2690 nM (active)
same,Potency,GB4,6750 nM (active)
same,Potency,W2,3010 nM (active)
NC(C(=O)O)[C@@H]1CC(Cl)=NO1 (stereo partly specified),Potency,7G8,631 nM (active)
same,Potency,ATS189,2820 nM (active)
same,Potency,ATS95,1000 nM (active)
same,Potency,CP203,3380 nM (active)
same,Potency,CP215,3010 nM (active)
same,Potency,CP286,794 nM (active)
same,Potency,CP335,1200 nM (active)
same,Potency,DIV14,2390 nM (active)
same,Potency,DIV17,3380 nM (active)
same,Potency,GB4,1200 nM (active)
same,Potency,W2,849 nM (active)
CC(C)Oc1ccc2c(=O)cc(-c3ccccc3)oc2c1,outcome,[2],inactive
same,Potency,[3],inactive
same,Potency,7G8,inactive
same,Potency,ATS189,inactive
same,Potency,ATS95,inactive
same,Potency,CP203,inactive
same,Potency,CP215,inactive
same,Potency,CP286,inactive
same,Potency,CP335,inactive
same,Potency,DIV14,inactive
same,Potency,DIV17,inactive
same,Potency,W2,47.8 nM (active)
Nc1ccn([C@@H]2O[C@H](CO)[C@@H](OP(=O)(O)O)[C@H]2O)c(=O)n1,outcome,[1],inactive
O=C1c2ccccc2C(=O)c2c(O)c(O)cc(O)c21,outcome,[1],inactive
NC(=O)NCCC[C@H](N)C(=O)O,outcome,[1],inactive
C[C@H]1C[C@]2(O[C@@H]2C)C(=O)O[C@@H]2CCN(C)C/C=C(/COC(=O)[C@]1(C)O)C2=O,outcome,[1],inactive
CC(C)[C@H]1CC[C@@H](C)C[C@H]1O,outcome,[1],inactive
O=C(O)C1(O)C[C@H](O)C(O)[C@@H](O)C1 (stereo partly specified),outcome,[1],inactive
O=c1[nH]c(=O)n([C@@H]2O[C@H](CO)[C@@H](O)[C@H]2O)cc1Br,outcome,[1],inactive
COc1ccc2c(c1OC)C(=O)O[C@H]2C1c2c(cc3c(c2OC)OCO3)CCN1C (stereo partly specified),outcome,[1],inactive
OCC1OC(Oc2cccc3cccnc23)C(O)C(O)C1O (stereo unspecified),outcome,[1],inactive
CC[C@H](C)[C@H](NC(=O)OCC1c2ccccc2-c2ccccc21)C(=O)O,outcome,[1],inactive
COC1OC2COC(c3ccccc3)OC2C(O)C1O (stereo unspecified),outcome,[1],inactive
Nc1ccn([C@H]2C[C@H](O)[C@@H](CO)O2)c(=O)n1,outcome,[1],inactive
